Structures are written as SMILES. This is part of a sample that, as a whole, favours compounds with a hit. Of some 83,000 tested, about 20% had one in any assay.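 Negative percent growth values reflect cell death: -40 means 40% of the cells present at the start died, and -100 means all died.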 Values without a mark were called inactive. Calls of active or inactive are those of the source. The calls were made as follows: active = growth percent below 10; inactive = the rest.

We go through nine compounds from PubChem BioAssay (NCI).

Test systems include HCT-15 colon; HT29 colon; SNB-75 CNS; U251 CNS; PC-3 prostate; SK-MEL-5 melanoma; UACC-62 melanoma; LOX IMVI melanoma; SK-MEL-28 melanoma; SN12C renal; UO-31 renal; ACHN renal; CAKI-1 renal; A498 renal; MOLT-4 leukemia; CCRF-CEM leukemia; SK-MEL-2 melanoma; EKVX NSCLC; TK-10 renal; SNB-19 CNS.
What all share (assay): NCI-60 one-dose screen, 48 h (100 = growth as untreated, 0 = no growth, -100 = all killed)
Holding throughout (conditions): 10 µM unless noted

For the compound `COc1ccccc1-n1c(SCc2cc(OC)c(OC)c(OC)c2)nc2ccc(Cl)cc2c1=O`, the growth was 27.8% with HCT-15 colon; 7.69% (active) in the assay with HT29 colon; -4.26% (active) with SNB-75 CNS; 25.6% in the assay on U251 CNS; 19.6% with PC-3 prostate; 27.7% in the assay on SK-MEL-5 melanoma. Moreover, the growth in the assay on UACC-62 melanoma is 34.3%; in the assay on LOX IMVI melanoma, 33.2%; in the assay on SK-MEL-28 melanoma, 49.4%; with SN12C renal, 70.3%; with UO-31 renal it was 42.6%; in the assay with ACHN renal it was 44.2%. Moreover, the growth in the assay with CAKI-1 renal is 42.6%; in the assay on A498 renal it was 5.01% (active); with MOLT-4 leukemia, 15.4%.

Take `CC[Si](CC)(CC)OC1[C@@H](O[Si](CC)(CC)CC)[C@@H](CNC(=O)NC)O[C@H]1n1cnc2c(NC(=O)Nc3ccccc3)ncnc21` (some centres undefined): the growth is 86.2% in the assay with HCT-15 colon; 50.2% in the assay with HT29 colon; 78.1% in the assay with SNB-75 CNS; 82.8% in the assay with U251 CNS; 11.2% in the assay with PC-3 prostate; 95.1% with SK-MEL-5 melanoma. Besides, the growth with UACC-62 melanoma is 73%; in the assay on LOX IMVI melanoma, 93.7%; in the assay on SK-MEL-28 melanoma it was 104%; with SN12C renal, 93.6%; in the assay on UO-31 renal, 40.1%; with ACHN renal, 88.4%. Also, the growth in the assay with CAKI-1 renal is 69%; in the assay with A498 renal, 38.6%; with CCRF-CEM leukemia, 38.5%; in the assay with MOLT-4 leukemia it was -10.9% (active).

Regarding `Cc1nc(-c2ccccc2)cc2c(O)c(C(=O)N/N=C/Cc3ccccc3)[nH]c(=O)c12`, the growth in the assay with HCT-15 colon was 106%; in the assay on HT29 colon it was 93.8%; in the assay on SNB-75 CNS it was 90.7%; in the assay on U251 CNS, 98.8%; with PC-3 prostate it was 90%; in the assay with SK-MEL-5 melanoma, 107%. In addition, the growth in the assay with UACC-62 melanoma was 109%; in the assay with LOX IMVI melanoma, 95.7%; in the assay with SK-MEL-28 melanoma it was 115%; in the assay with SK-MEL-2 melanoma, 102%; in the assay on EKVX NSCLC, 103%; in the assay on SN12C renal, 104%. The growth is 95.1% with UO-31 renal; 109% in the assay with TK-10 renal; 104% in the assay with ACHN renal; 111% with CAKI-1 renal; 94.5% with A498 renal; 92.4% in the assay with CCRF-CEM leukemia. The growth with MOLT-4 leukemia is 90.5%.

As for `CCOC(=O)c1c(Cl)c2c(n1Cc1cc(OC)cc(OC)c1)-c1oncc1CCC2`, the growth in the assay on HCT-15 colon is 21.5%; with HT29 colon it was 3.92% (active); with SNB-75 CNS it was 1.91% (active); in the assay on U251 CNS, 33.2%; with PC-3 prostate it was 23.4%; in the assay on SK-MEL-5 melanoma, 17.7%. Also, the growth is 28.5% in the assay on UACC-62 melanoma; 43.7% with LOX IMVI melanoma; 40.7% with SK-MEL-28 melanoma; 44.6% in the assay on SK-MEL-2 melanoma; 38.9% with SN12C renal; 44.6% in the assay on UO-31 renal. For the same compound, the growth in the assay on TK-10 renal was 55.1%; in the assay with ACHN renal, 48.3%; in the assay on CAKI-1 renal it was 31.3%; in the assay on A498 renal it was -13% (active); with CCRF-CEM leukemia it was 7.48% (active); with MOLT-4 leukemia it was 30%.

`Cc1nc2cc(Nc3nc(Nc4ccc(F)cc4)nc(N4CCCC4)n3)ccc2n1Cc1ccccc1`: the growth is -33.4% (active) in the assay on HCT-15 colon; -76.1% (active) with HT29 colon; -15.1% (active) with SNB-75 CNS; 33.6% in the assay with SNB-19 CNS; -53.4% (active) with SK-MEL-5 melanoma; -86% (active) in the assay with LOX IMVI melanoma. Besides, the growth with SK-MEL-28 melanoma is -10.6% (active); in the assay on SK-MEL-2 melanoma, -58% (active); in the assay with SN12C renal, -62.9% (active); with UO-31 renal, -68.7% (active); in the assay on TK-10 renal, -55.8% (active); with ACHN renal, 11.5%. Also, the growth in the assay on CAKI-1 renal is -14.4% (active); with A498 renal, -19.3% (active); in the assay with CCRF-CEM leukemia, -30.4% (active); with MOLT-4 leukemia it was -30.7% (active).

Take `Fc1ccccc1Nc1ccc2nnc(-c3ccncc3)n2n1`: the growth is 95.6% with HCT-15 colon; 103% in the assay with HT29 colon; 101% in the assay on SNB-75 CNS; 101% in the assay on U251 CNS; 101% with PC-3 prostate; 103% with SK-MEL-5 melanoma. Also, the growth in the assay on UACC-62 melanoma is 107%; in the assay with LOX IMVI melanoma it was 95.6%; in the assay with SK-MEL-28 melanoma, 112%; in the assay with SK-MEL-2 melanoma, 92.8%; in the assay with SN12C renal it was 103%; in the assay with UO-31 renal, 88%. Also, the growth was 114% in the assay on TK-10 renal; 99.6% in the assay with ACHN renal; 102% in the assay on CAKI-1 renal; 95.6% with A498 renal; 96.1% in the assay with CCRF-CEM leukemia; 98.8% with MOLT-4 leukemia.

For the compound `O=C1CCC(N2C(=O)c3cccc(NCCOCCOCCNC(=O)c4cc5c(o4)C(=O)c4ccccc4C5=O)c3C2=O)C(=O)N1` (centres undefined), the growth was 55.1% with HCT-15 colon; -16.8% (active) in the assay on HT29 colon; -98.2% (active) with SNB-75 CNS; -42% (active) in the assay with U251 CNS; 6.46% (active) in the assay with PC-3 prostate; -98.2% (active) in the assay with SK-MEL-5 melanoma. Also, the growth in the assay with UACC-62 melanoma is -81.8% (active); in the assay with LOX IMVI melanoma, -74.1% (active); in the assay with SK-MEL-28 melanoma, -38.7% (active); in the assay on EKVX NSCLC, 55.9%; in the assay with SN12C renal, -90.6% (active); in the assay on UO-31 renal, 51%. Besides, the growth in the assay with TK-10 renal is 36.1%; in the assay with ACHN renal, 41.9%; with CAKI-1 renal, 22%; in the assay on CCRF-CEM leukemia, 14.5%; in the assay with MOLT-4 leukemia it was 6.06% (active).

Turning to `CCN(CC)c1ccc2c(c1)OS(=O)(=O)N=C2`, the growth in the assay on HCT-15 colon was 102%; in the assay with HT29 colon, 111%; in the assay with SNB-19 CNS, 101%; with U251 CNS, 99.3%; with PC-3 prostate, 100%; in the assay on SK-MEL-5 melanoma, 99.5%. For the same compound, the growth in the assay on UACC-62 melanoma is 101%; in the assay on LOX IMVI melanoma it was 89.2%; in the assay with SK-MEL-28 melanoma it was 105%; with SK-MEL-2 melanoma it was 113%; with EKVX NSCLC it was 88%; in the assay on SN12C renal it was 100%. Besides, the growth with UO-31 renal was 82.6%; in the assay on TK-10 renal it was 101%; in the assay with ACHN renal, 102%; in the assay on CAKI-1 renal, 94.7%; in the assay on CCRF-CEM leukemia, 106%; in the assay on MOLT-4 leukemia, 110%.

For `Cc1nc2cc(Nc3nc(Nc4ccc(F)cc4)nc(N4CCN(C)CC4)n3)ccc2n1Cc1ccccc1`, the growth in the assay on HCT-15 colon was -34.3% (active); in the assay on HT29 colon, -51.9% (active); in the assay with SNB-75 CNS it was -20.4% (active); with PC-3 prostate, 19.7%; in the assay on SK-MEL-5 melanoma it was 80.9%; in the assay with UACC-62 melanoma, -65.4% (active). The growth is -73.6% (active) in the assay on LOX IMVI melanoma; -67.4% (active) with SK-MEL-28 melanoma; -20.5% (active) in the assay on SK-MEL-2 melanoma; 34.9% in the assay on SN12C renal; -29% (active) in the assay with UO-31 renal; -12.1% (active) in the assay on TK-10 renal. Also, the growth with ACHN renal was 9.69% (active); in the assay with CAKI-1 renal, 18.6%; with A498 renal it was 29.2%; with CCRF-CEM leukemia it was -7.07% (active); with MOLT-4 leukemia, 1.11% (active).
